# According to the supplement of paper PMC12350171:
# Counter-ions that a name gives are not always drawn. Values without a mark were called inactive.
# How the values were obtained:
# Settings in all cases: 20 µM
# [1] = system: Salmonella enterica typhimurium; assay: growth AUC normalised to DMSO control (fraction of control); higher = less growth inhibition, active = hit call of the paper
# Summary of the method: (§1)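 After two anaerobic passages, pathogens were added at a starting OD578 of 0.01 to pre-reduced mGAM plates holding compound at 20 μM with 1% DMSO; hemin and NAD were supplemented for Haemophilus parainfluenzae. Sealed with breathable membranes, plates were read at OD578 hourly for 24 h, in three biological replicates. The trapezoidal rule, applied up to the exponential-to-stationary transition, gave the growth-curve AUC, which was normalised to DMSO controls on the same plate.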
# Shigella flexneri = assay: as above
# Summary of the method: as §1
# Vibrio cholerae = assay: as above
# Summary of the method: as §1
# [2] = system: Yersinia pseudotuberculosis; assay: as above
# Summary of the method: as §1
# P. vulgatus RND KO = assay: growth AUC normalised to DMSO control (median) (fraction of control); higher = less growth inhibition, active = hit call of the paper
# Summary of the method: (§2)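 Anaerobic growth was tracked hourly at OD578 for 24 h in 96-well plates of mGAM seeded at OD578 0.01 with each approved-drug library compound at 20 μM and 1% DMSO. Strains had first been passaged twice overnight without oxygen. Three biological replicates were run. The reported median is the area under the curve, calculated by the trapezoidal rule on curves truncated at entry into stationary phase and normalised to vehicle wells on the same plate.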
# P. vulgatus WT = assay: as above
# Summary of the method: as §2
# [3] = system: S. enterica typhimurium WT; assay: as above
# Summary of the method: as §2
# [4] = system: S. enterica typhimurium tolC KO; assay: as above
# Summary of the method: as §2
# 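Throughout, for growth AUC normalised to DMSO control (median): active when median AUC fell below 0.1.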
Compound,growth AUC normalised to DMSO control [1],growth AUC normalised to DMSO control (Shigella flexneri),growth AUC normalised to DMSO control (Vibrio cholerae),growth AUC normalised to DMSO control [2],growth AUC normalised to DMSO control (P. vulgatus RND KO),growth AUC normalised to DMSO control (P. vulgatus WT),growth AUC normalised to DMSO control [3],growth AUC normalised to DMSO control [4]
CO/N=C(\C(=O)N[C@@H]1C(=O)N2C(C(=O)O)=C(COC(C)=O)CS[C@H]12)c1csc(N)n1 [Cefotaxime sodium salt],0.00568 (active),0.0409 (active),0.0691 (active),0.0555 (active),0.00835 (active),0.0141 (active),0.00974 (active),0.00366 (active)
NCCCC(O)(P(=O)(O)O)P(=O)(O)O [Alendronate sodium],1.03,1.05,1.1,1.02,1.05,1.06,1,0.99
CC(=O)N1CCN(c2ccc(OCC3COC(Cn4ccnc4)(c4ccc(Cl)cc4Cl)O3)cc2)CC1 (stereo unspecified) [Ketoconazole],1.01,0.998,0.988,0.984,0.955,0.972,0.998,0.884
CCCCOc1ccc(C(=O)CCN2CCCCC2)cc1 [Dyclonine hydrochloride],0.985,0.963,0.913,0.979,1,1.01,0.996,0.986
CN1CCC(=C2c3ccccc3CC(=O)c3sccc32)CC1 [Ketotifen fumarate],1.01,0.999,0.985,1.01,0.979,0.997,1.01,0.999
COc1cc2nc(N(C)CCCNC(=O)C3CCCO3)nc(N)c2cc1OC (stereo unspecified) [Alfuzosin hydrochloride],1.01,1.03,1.06,0.978,1.02,1.08,1.01,1.01
COc1cc(C(=O)NS(=O)(=O)c2ccccc2C)ccc1Cc1cn(C)c2ccc(NC(=O)OC3CCCC3)cc12 [Zafirlukast],0.961,0.982,0.966,0.988,0.84,0.891,1.01,0.962
C[C@]12C=CC(=O)C=C1CC[C@H]1[C@@H]3C[C@@H](O)[C@](O)(C(=O)CO)[C@@]3(C)C[C@H](O)[C@@]12F [Triamcinolone],1,0.977,1,1,1.01,0.98,0.997,1.01
NCCNCCNCCNCCN [Tetraethylenepentamine pentahydrochloride],0.99,0.972,0.979,0.998,0.998,0.995,1.01,1
CNC1(C)C2CCC(C2)C1(C)C (stereo unspecified) [Mecamylamine hydrochloride],1.02,1,0.976,1.02,1.09,1.09,1.02,1.02
C1CCC(C(CC2CCCCN2)C2CCCCC2)CC1 (stereo unspecified) [Perhexiline maleate],0.983,0.977,0.931,1.01,0.915,0.954,0.994,0.945
CCCCCN(CCCCC)C(=O)C(CCC(=O)O)NC(=O)c1ccc(Cl)c(Cl)c1 (stereo unspecified) [Lorglumide sodium salt],1,0.965,0.986,1.01,0.947,0.959,1,0.991
Cc1ncc([N+](=O)[O-])n1CC(O)CCl (stereo unspecified) [Ornidazole],0.995,0.987,1.01,0.964,0.0124 (active),0.00943 (active),0.99,0.99
O=C(NCCO[N+](=O)[O-])c1cccnc1 [Nicorandil],0.995,0.99,0.991,0.999,0.986,0.996,1.01,1.01
CN(C)CCn1nnnc1SCC1=C(C(=O)O)N2C(=O)[C@@H](NC(=O)Cc3csc(N)n3)[C@H]2SC1 [Cefotiam hydrochloride],0.0032 (active),0.0159 (active),0.0593 (active),0.03 (active),0.0136 (active),0.00849 (active),0.00304 (active),0.00289 (active)
Clc1ccc(Cn2c(CN3CCCC3)nc3ccccc32)cc1 [Clemizole hydrochloride],0.98,0.988,0.922,0.986,0.902,0.857,0.997,0.949
CCN(CC)CCOC(=O)C(c1ccccc1)C1CCCCC1 (stereo unspecified) [Drofenine hydrochloride],0.989,1.01,0.929,1,1.01,1.03,0.989,0.943
O=C(NCC1CCCCN1)c1cc(OCC(F)(F)F)ccc1OCC(F)(F)F (stereo unspecified) [Flecainide acetate],0.995,0.966,0.988,0.989,1,1.03,1,1
CN1CCCC(CC2c3ccccc3Sc3ccccc32)C1 (stereo unspecified) [Metixene hydrochloride],0.987,1,0.944,1,0.774,0.704,1.01,0.923
COc1ccc2c(c1)N(C[C@H](C)CN(C)C)c1ccccc1S2 [Methotrimeprazine maleate salt],1.01,1.03,1,0.99,1.04,1.02,0.995,0.954
O=C(c1ccc(OCCN2CCCCC2)cc1)c1c(-c2ccc(O)cc2)sc2cc(O)ccc12 [Raloxifene hydrochloride],1.01,0.992,0.988,0.981,1.06,1.01,1.02,1.01
NC(=O)N/N=C/c1ccc([N+](=O)[O-])o1 [Nitrofural],0.713 (active),0.154 (active),0.01 (active),0.875 (active),0.0943 (active),0.254,0.902,0.818
O=C1NCCN1CCN1CCC(c2cn(-c3ccc(F)cc3)c3ccc(Cl)cc23)CC1 [Sertindole],1.02,1.04,1.02,1.01,0.833,0.905,1,0.949
CC(=O)Nc1nnc(S(N)(=O)=O)s1 [Acetazolamide],0.969,0.962,1.03,0.984,0.995,0.974,0.994,0.998
CCOc1ccccc1OC(c1ccccc1)C1CNCCO1 (stereo unspecified) [Reboxetine mesylate],0.991,0.986,1.01,0.995,1.01,1.01,1,0.988
C[C@]12C[C@H](O)[C@H]3[C@@H](CCC4=CC(=O)CC[C@@]43C)[C@@H]1CC[C@@H]2C(=O)CO [Corticosterone],1,0.978,0.984,0.996,1,1.01,1.02,1
CC(=O)OCC(=O)[C@@]12OC3(CCCC3)O[C@@H]1C[C@H]1[C@@H]3CCC4=CC(=O)C=C[C@]4(C)[C@@]3(F)[C@@H](O)C[C@@]12C [Amcinonide],1.01,1.02,1.04,1.04,0.993,0.991,1.01,0.988
